From PubChem BioAssay AID2014 (Sanford-Burnham Center for Chemical Genomics, 2009)
Hit rate of the full screen: of about 290,000 compounds, about 3,000 (1%) were called active. The rule behind the calls is not given here. Only a selection was taken, and actives are over-represented in it overall.

Molecular target: Polyadenylate-binding protein 1 (Homo sapiens) (UniProt P11940)
Test: PABP poly(A) RNA binding inhibitors, primary screen, biochemical, fluorescence polarization, uHTS (AID 2014);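 note: calls also rest on retests at 20 µM and on dose response follow-up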
Settings: stronger effect = higher value

Polyadenylate-binding protein 1 (Homo sapiens), sequence (P11940 whole entry, looked up): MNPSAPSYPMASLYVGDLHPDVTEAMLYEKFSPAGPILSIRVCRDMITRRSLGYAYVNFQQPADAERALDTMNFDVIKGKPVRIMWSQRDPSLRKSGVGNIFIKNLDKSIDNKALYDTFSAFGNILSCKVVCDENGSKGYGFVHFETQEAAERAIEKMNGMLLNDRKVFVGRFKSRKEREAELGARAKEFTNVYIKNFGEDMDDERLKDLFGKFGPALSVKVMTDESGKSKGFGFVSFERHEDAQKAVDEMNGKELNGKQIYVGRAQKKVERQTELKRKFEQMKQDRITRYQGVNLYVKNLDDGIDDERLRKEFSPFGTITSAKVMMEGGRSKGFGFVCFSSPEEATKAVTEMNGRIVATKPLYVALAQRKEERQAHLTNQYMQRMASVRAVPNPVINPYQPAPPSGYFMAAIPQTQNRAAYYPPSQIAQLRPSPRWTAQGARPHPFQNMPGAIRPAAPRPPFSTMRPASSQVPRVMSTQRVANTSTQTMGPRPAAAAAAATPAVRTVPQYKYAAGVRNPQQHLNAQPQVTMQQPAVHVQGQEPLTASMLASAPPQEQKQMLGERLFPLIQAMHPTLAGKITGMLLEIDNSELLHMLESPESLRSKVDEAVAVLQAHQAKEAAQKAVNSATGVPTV

| SMILES | inhibition (at 35 µM) | inhibition (confirmation repeats, at 20 µM) [%] |
| --- | --- | --- |
| O=C(CSc1ncccn1)N1CCCC1 | 9.6% (inactive) | – |
| COc1ccccc1OC(C)C(=O)Nc1ccc(S(=O)(=O)Nc2nccs2)cc1 (centres undefined) | 4.4% (inactive) | – |
| Cc1nnc(N(Cc2ccco2)C(=O)c2ccno2)s1 | 68.4% (active) | – |
| Cc1ccc(Nc2nc(C)cc(C)c2C(N)=O)cc1 | 3.4% (inactive) | – |
| COc1ccccc1-c1noc(CSc2nc(C)cc(=O)[nH]2)n1 | 56.6% (active) | – |
| CCN(CC)c1ccc(/C=N/NC(=O)c2cnccn2)c(O)c1 | -7.1% (inactive) | – |
| COc1ccc(N=C(C)c2sc3ccccc3c2O)cc1 | -3.8% (inactive) | – |
| C=CCNC(=O)CSc1nc2scc(-c3ccco3)c2c(=O)n1CC=C | 15.2% (inactive) | – |
| COc1cc(C(=O)N2CCN(C3CCC(C)CC3)CC2)cc(OC)c1OC (centres undefined) | 7.5% (inactive) | – |
| Cc1cccc(-c2c(NC(=O)c3ccco3)oc3ccc(Cl)cc3c2=O)c1 | -6.1% (inactive) | – |
| COCCNC(=O)C(c1ccc(C)cc1)N(C(=O)CCC(=O)Nc1ccccn1)c1cccc(C)c1 (centres undefined) | -1.8% (inactive) | – |
| CCOC(=O)C1(Cc2ccccc2C)CCCN(C(=O)CCc2c(C)noc2C)C1 (centres undefined) | 2.2% (inactive) | – |
| COc1ccc(C(=O)CSc2nnc(COc3ccccc3)n2Cc2ccco2)cc1 | -8.1% (inactive) | – |
| O=c1[nH]c(=S)[nH]c2[nH]c(=S)[nH]c12 | 91.1% (active) | – |
| C=CCNC(=S)/N=c1/ccccn1Cc1ccccc1 | 12.9% (inactive) | – |
| CCC(CC)C(=O)N1CCN(c2cccc(C)c2C)CC1 | -1.2% (inactive) | – |
| COc1ccc(Cc2nnc(NC(=O)c3ccc(OC)cc3OC)s2)cc1 | -6% (inactive) | – |
| CCSc1nnc(NC(=O)c2ccc(C)cc2)s1 | -4.4% (inactive) | – |
| c1ccc(CSc2nnc(-c3ccco3)c(-c3ccco3)n2)cc1 | 74.8% (active) | – |
| CCOc1ccc(N(C(=O)c2snc(C(N)=O)c2N)C(C(=O)NCC2CCCO2)c2c[nH]c3ccccc23)cc1 (centres undefined) | 8.6% (inactive) | – |
| O=C(O)c1ccc(OCC2CCCO2)cc1 (centres undefined) | 6.4% (inactive) | – |
| CCCSc1nc(NCc2ccco2)c2c3c(sc2n1)COC(C)(CC)C3 (centres undefined) | 9.5% (inactive) | – |
| CC(C)C[C@@H](CO)N1CCN(Cc2ccc(O)cc2)CCC1=O | 1.4% (inactive) | – |
| Cc1ccc(C(=O)Oc2coc(CSc3nnc(NC(=O)c4cccs4)s3)cc2=O)cc1C | -2.3% (active) | 88.5 |
| Cc1cccc(CCNS(=O)(=O)c2ccc3c(c2)NC(=O)CO3)c1 | 0.4% (inactive) | – |
| CCN1CCN(CCNC(=O)c2ccc(/C=C3/Sc4ccccc4N(Cc4cccc(C)c4)C3=O)cc2)CC1 | 60.2% (active) | 75.8 |
| CS(=O)(=O)C1=NN2C(=N)/C(=C\c3ccc(OCCOc4ccccc4)cc3)C(=O)N=C2S1 | 16.8% (inactive) | – |
